Screens (PubChem BioAssay)
NPC1 promoter act – activators of NPC1 promoter | Huh7 NPC1 promoter luciferase reporter, 24 h | Potency, µM (titrated, usually from 9.22 µM), inactives show top-dose activation, actives largely listed as activators | 320,000 compounds, 2.4% hits | AID 485313; further: % of control where 0% means no effect; nearly all actives have a fitted effect of over 60% in size
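Compounds in DMSO were transferred onto Huh7 NPC1-luciferase reporter cells pre-incubated 2 h; after 24 h at 37 °C, Amplite reagent was dispensed and luminescence recorded 10 min later.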
ELG1 repair inh – ELG1-dependent DNA repair inhibition; Potency, µM (doses to about 46.1 µM), for inactives: top-dose activity change, negative = inhibition, usual class: inhibitors; HEK293T ELG1-luciferase reporter, luminescence, 16 h; DNA damage induced by 5-fluorouridine; 330,000 compounds, 2.3% hits; further: on the % scale 0 is the no-effect control and ±100 the full control effect; nearly all actives have a fitted effect of over 55% in size
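5-Fluorouridine DNA damage + compound/DMSO, 2,000 cells/well, 16 h, 37 °C/5% CO2. ONE-Glo, 30 min RT, luminescence. Readout = decrease in reporter signal.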
SMN2 splice up – enhancers of SMN2 splice variant expression; HEK293 SMN2-luciferase splicing reporter, luminescence, 30-36 h; Potency, µM (highest dose often 46.1 µM), without a hit: at the top dose activity change, positive = activation, usual class: activators; 210,000 compounds, 2.8% hits; AID 1458; further: % of control where 0% means no effect; nearly all actives have a fitted effect of over 55% in size
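HEK293 cells carry an SMN2 […]–luciferase reporter in which exon 7 inclusion puts luciferase in frame. Cells were plated 10-12 h before compound addition, then incubated 30-36 h at 37C. ONE-Glo luminescence was read; sodium butyrate at 4.5 mM final served as control.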
Rab9 promoter act – activates the Rab9 promoter | Huh7 Rab9 promoter-luciferase reporter, luminescence, 24 h | Potency, µM (highest dose often 9.22 µM), for inactives: at the top dose activation, negative = inhibition, hits mostly activators | 320,000 compounds, 2.8% hits | AID 485297; further: % of control where 0% means no effect; nearly all actives have a fitted effect of over 60% in size
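Rab9 promoter-driven luciferase in stably transfected Huh7 cells; 1500 cells/well rested 2 h, exposed to compound in DMSO for 24 h at 37 °C, 5% CO2. Luminescence read 10 min after adding luciferase reagent at ambient temperature.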
ELG1 genotoxic – genotoxicity induction in ELG1-luciferase HEK293T cells; 330,000 compounds, 1.3% hits; AID 504466; HEK293T ELG1-luciferase reporter, luminescence, 16 h; Potency, µM (doses to about 46 µM), inactives show at the highest dose activity change, positive = activation, hits mostly activators; further: % of control where 0% means no effect; nearly all actives have a fitted effect of over 60% in size
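Quantitative HTS format in 1536-well plates. HEK293T ELG1-luciferase reporter cells receive test compound and are incubated 16 hr at 37 °C, 5% CO2; ONE-Glo added, 30 min room temperature, then luminescence read.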
FLuc counter – counter-screen for miR-21 project: firefly luciferase inhibitors or activators; P08659; purified FLuc, Km substrates, luminescence inhibition; Potency, µM (series often up to 57.5 µM), inactives show at the top dose activity change, negative = inhibition, hits mostly inhibitors; 360,000 compounds, 6.9% hits; AID 588342;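 further: plate controls were vehicle for no effect and reference inhibitor for full effect; nearly all actives have a fitted effect of over 55% in size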
Target sequence (P08659 whole entry, looked up): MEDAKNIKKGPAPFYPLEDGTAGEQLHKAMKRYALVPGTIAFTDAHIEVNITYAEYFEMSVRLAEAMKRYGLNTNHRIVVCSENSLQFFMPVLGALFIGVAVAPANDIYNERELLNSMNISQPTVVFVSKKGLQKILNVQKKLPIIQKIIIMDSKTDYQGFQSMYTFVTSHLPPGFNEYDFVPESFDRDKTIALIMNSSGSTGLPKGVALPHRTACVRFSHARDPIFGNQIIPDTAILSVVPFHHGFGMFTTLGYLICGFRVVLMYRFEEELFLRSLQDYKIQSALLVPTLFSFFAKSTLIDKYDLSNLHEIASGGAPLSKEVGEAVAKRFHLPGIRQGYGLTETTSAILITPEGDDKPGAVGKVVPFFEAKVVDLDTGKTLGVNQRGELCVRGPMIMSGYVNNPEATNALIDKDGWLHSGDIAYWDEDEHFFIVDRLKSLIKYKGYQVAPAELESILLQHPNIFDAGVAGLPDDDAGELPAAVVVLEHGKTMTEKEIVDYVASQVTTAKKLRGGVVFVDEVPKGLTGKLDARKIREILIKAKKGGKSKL
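Biochemical qHTS of compounds, final roughly 60 µM downward over six points, against 10 nM purified firefly luciferase using Km concentrations of substrates (10 uM D-luciferin, 10 uM ATP) in Tris acetate pH 7.5 buffer; luminescence output.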
* hit, by the source's call; ? = inconclusive; · = no result shown; [ ] = another dose, or the depositor's remark. In the library only some 9.2% were active in any assay of this set; here they are far more common. The call rests on the fitted dose curve; in most records, active means well fitted curve in the direction sought with a large enough effect; inconclusive means small, poorly fitted or top-dose-only effect, or another doubt; inactive means no such curve, though single readings can be large; an effect the other way counts as inactive or inconclusive. Potency means the concentration at half of the fitted maximal effect.

SMILES	NPC1 promoter act	ELG1 repair inh	SMN2 splice up	Rab9 promoter act	ELG1 genotoxic	FLuc counter
COC(=O)[C@@]1(Cc2ccccc2)[C@H]2C(=O)N(C)C(=O)[C@H]2[C@H]2CN=C(SCc3ccccc3)N21	·	14%	·	·	0%	·
Cc1nn(C)c(C)c1C1Nc2ccccc2C(=O)N1O (stereo not drawn)	0%	6%	19%	-2%	-1%	3%
COCCNC(=O)c1ccccc1NC(=O)Nc1ccccc1	-4%	7%	9%	2%	0%	27µM*
C=C(NC(=O)C(=C)NC(=O)c1csc(C2=NC3c4csc(n4)C4NC(=O)c5csc(n5)C(C(C)(O)C(C)O)NC(=O)C5CSC(=N5)C(=CC)NC(=O)C(C(C)O)NC(=O)c5csc(n5)C3(CC2)NC(=O)C(C)NC(=O)C(=C)NC(=O)C(C)NC(=O)C(C(C)CC)NC2C=Cc3c(C(C)O)cc(nc3C2O)C(=O)OC4C)n1)C(N)=O (stereo not drawn)	·	·	-35%	·	·	·
Cc1ccsc1C(=O)NNC(=O)C1CC=CCC1C(=O)O (stereo not drawn)	-2%	?	4%	-2%	6%	?
O=C(Nc1ccc(OC(F)(F)F)cc1)C1=NCCN1	?	?	2%	2%	10%	6.7µM*
Cc1cc(-c2ccccc2)nc(N(C)NC(=O)c2ccc(Cl)cc2)c1S(C)(=O)=O	-1%	?	6%	1%	-12%	-1%
CC(C)(C)OC(=O)N1CCC[C@H]1c1nnc(SCc2cccc(Cl)c2)o1	2%	?	·	-6%	-5%	3%
COc1ccc(-c2noc(-c3ccccc3C(=O)Nc3cccc(OC)c3)n2)cc1	5%	?	-35%	-2%	-1%	11µM*
C(=N\Nc1ccccn1)/c1cccnc1	18%	42%	·	20%	7%	?
CCc1ccc(CNC(=O)C2CCN(S(=O)(=O)N3CCC4(CC3)OCCO4)CC2)cc1	-4%	?	-14%	-1%	-2%	-3%
CCCC(c1nnnn1CC1CCCO1)N1CCN(c2nc3ccccc3s2)CC1 (stereo not drawn)	-2%	23µM*	-29%	1%	-5%	0%
O=C(NC1=NCCS1)c1ccc(OCC2CCCO2)cc1 (stereo not drawn)	0.4µM*	?	10µM*	0.35µM*	?	?
CCOc1ccc(NC(=O)CN(C)C(=O)CSCc2ccc(C)cc2)cc1OCC	3%	7.3µM*	·	-1%	-15%	0%
C=CCn1c(=O)/c(=C/c2cc(OC)c(OC)c(OC)c2)s/c1=C(/C#N)c1nc2ccccc2n1C	-4%	4.1µM*	-25%	-7%	-9%	0%
CCOCC(=O)Nc1ccc(Br)c(C)c1	16%	?	6%	?	?	?
COc1ccsc1C(=O)N1CCN(Cc2ccc3c(c2)OCO3)CC1	1%	?	-13%	-5%	1%	0%
c1ccc(-c2nnnn2-c2ccccc2)cc1	0%	4%	·	3%	0%	1%
CC1CCN(S(=O)(=O)c2ccc3c(c2)oc(=O)n3CC(=O)NCc2ccc3c(c2)OCO3)CC1	-4%	10µM*	-84%	-10%	-15%	2%
CCc1cc(=O)oc2c(C)c(OCC(=O)N3CCCc4ccccc43)ccc12	-1%	?	-6%	-4%	-12%	3%
CC1(C)CC(=O)N(c2ccc(Cl)c(Cl)c2)C(=O)C1	-1%	-11%	·	-1%	-2%	3%
O=C(CSCc1ccco1)c1ccc(Cl)s1	2.8µM*	?	9%	?	7%	6.7µM*
CCOC(=O)c1c(C)[nH]c(N=Nc2ccc(C)cc2)c1C	1µM*	?	13µM*	1.4µM*	3.2µM*	3.8µM*
Nc1c(C(=O)c2ccccc2)oc2ccc(Br)cc12	3.2µM*	?	16µM*	3.5µM*	4.6µM*	3µM*
COc1ccc(-c2cnn3c(C)cc(C)nc23)cc1OC	·	·	·	·	·	2%
SMILES	NPC1 promoter act	ELG1 repair inh	SMN2 splice up	Rab9 promoter act	ELG1 genotoxic	FLuc counter
CCSc1nnc(NC(=O)c2cccc3ccccc23)s1	-1%	16%	3%	-3%	1%	-2%
Cc1cccc(OCc2nc3ccccc3n2C)c1	?	?	·	?	?	24µM*
Cc1ccc(NC(=O)CN2CCCCCC2)cc1[N+](=O)[O-]	19%	?	26%	?	?	?
O=C1CN(CC(=O)Nc2cccc(Cl)c2Cl)c2ccccc2N1	-1%	1%	-4%	-3%	-3%	-2%
O=C(N/N=C/c1ccco1)c1cc(-c2ccc3ccccc3c2)n[nH]1	-1%	-3%	-1%	1%	3%	19µM*
Fc1ccccc1Nc1ncnc2c1nc1n2CCCCC1	·	·	·	·	·	12µM*
NC(=O)c1c(NC(=O)c2ccccc2)sc2c1CCc1ccccc1-2	4.5µM*	?	?	3.5µM*	6.5µM*	2.1µM*
CN(C)c1ccc(/C=N/NC(=O)c2ccccc2)cc1	2.8µM*	?	11µM*	0.89µM*	?	5.4µM*
O=C1SC(SCc2ccccc2)=N/C1=C\c1ccc(C(=O)O)cc1	-2%	3%	·	-3%	0%	24µM*
O=C1c2ccccc2NC(c2cccc([N+](=O)[O-])c2)N1CCc1ccccc1 (stereo not drawn)	?	?	·	?	11%	19µM*
CCCc1nnc(NC(=O)c2cc3ccccc3o2)s1	3.5µM*	?	·	4µM*	27%	13µM*
O=C(C1CCN(S(=O)(=O)c2ccc3c(c2)OCCO3)CC1)N1CCc2ccccc21	-12%	23µM*	-24%	-9%	-5%	2%
CCOc1ccc(C(=O)NCC(=O)OCCCOC(=O)CNC(=O)c2ccc(OCC)cc2)cc1	-4%	-8%	·	-2%	9%	?
O=C(Nc1nc2ccccc2[nH]1)C1CCCO1 (stereo not drawn)	?	?	29%	?	16%	?
O=C(N/N=C/c1ccc(O)cc1)c1cc(-c2ccccc2)nc2ccccc12	0%	-3%	·	6%	0%	5.4µM*
Cc1cccc(-c2noc(-c3ccccc3C(=O)NCc3ccco3)n2)c1	?	-1%	·	?	1%	9.5µM*
O=S(=O)(c1ccc2c(c1)OCCO2)N1CCC(c2nc3ccccc3[nH]2)CC1	-2%	?	-24%	-2%	-20%	3%
COc1ccc(N(CC(=O)N/N=C/c2ccccc2F)S(=O)(=O)c2ccccc2)cc1	0%	-23%	·	-8%	-6%	-2%
N#Cc1c(-c2ccccc2)nc(-c2cccnc2)[nH]c1=O	-3%	14%	·	-5%[1.84 µM]	-1%	3%
CC(=O)N(/N=C1\Sc2ccccc2C1=O)c1ccccc1C	?	?	?	3.2µM*	?	11µM*
O=C(Cn1ccn(-c2ccc(F)cc2)c(=O)c1=O)NCCc1ccccc1	·	·	·	·	·	-5%
N#Cc1ccsc1NC(=O)CCc1ccccc1	0%	?	13µM*	?	?	15µM*
COc1ccc(-c2cc3ncnc(Cl)c3s2)cc1	3.5µM*	?	·	?	?	3.4µM*
COc1ccc(S(=O)(=O)N2CCCCCC2)cc1C(=O)N(C)Cc1ccc(Cl)cc1Cl	-4%	?	·	-3%	2%	-3%
Clc1cccc(Nc2nc(-c3ccncc3)cs2)c1	-5%	-2%	·	-2%	-2%	-3%
